ALDH1A1 block – inhibitors of human aldehyde dehydrogenase 1A1; P00352; Purified ALDH1A1, NADH fluorescence, propionaldehyde substrate; Potency, µM (doses to about 75.3 µM), for the others: at the highest dose activity, negative = inhibition, hits mostly inhibitors; hit rate 7.3% among 220,000; AID 1030;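 also: potency is read from the fitted curve at half-maximal effect; plate controls were no enzyme wells and a reference inhibitor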
GoLoco inh red – inhibitors of human Gai1-RGS12 GoLoco interaction (red fluorophore); P63096; hit rate 0.44% among 230,000; Gai1:RGS12 GoLoco peptide FP, rhodamine, 10 min; Potency, µM (titrated, usually from 61.6 µM), for the others: at the top dose activity, negative = inhibition, actives largely listed as inhibitors; active = well fitted inhibition curve with a large enough effect, not every such curve was filed as active; inactive = no such curve, though single readings can be large or run the other way; also: potency is read from the fitted curve at half-maximal effect; nearly all actives have a fitted effect of over 30% in size
NPSR antag – blocks cAMP signaling of the human neuropeptide S receptor | Q6W5P4 | CHO-NPSR cells, cAMP TR-FRET, antagonist mode | Potency, µM (top dose mostly 38.3 µM), for the others: at the top dose activity change, negative = inhibition, usual class: inhibitors | hit rate 1% among 220,000 | AID 1461; active = well fitted curve in the direction sought with a large enough effect; inconclusive = small, poorly fitted or top-dose-only effect, or another doubt; inactive = no such curve, though single readings can be large; an effect the other way counts as inactive or inconclusive; also: potency is read from the fitted curve at half-maximal effect; nearly all actives have a fitted effect of over 50% in size
Target sequence (Q6W5P4 whole entry, looked up): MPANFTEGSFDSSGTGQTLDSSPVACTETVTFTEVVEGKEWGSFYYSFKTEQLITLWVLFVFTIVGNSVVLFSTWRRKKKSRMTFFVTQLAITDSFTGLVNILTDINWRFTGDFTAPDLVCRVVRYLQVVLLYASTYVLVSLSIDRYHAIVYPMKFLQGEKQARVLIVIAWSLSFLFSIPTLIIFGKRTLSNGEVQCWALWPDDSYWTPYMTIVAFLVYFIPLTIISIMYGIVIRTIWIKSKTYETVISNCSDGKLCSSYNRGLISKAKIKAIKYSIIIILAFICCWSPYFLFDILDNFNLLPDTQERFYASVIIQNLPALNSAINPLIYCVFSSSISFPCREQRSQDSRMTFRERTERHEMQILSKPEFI
JMJD2E inh – JMJD2E (human) inhibition | B2RXH2 | JMJD2E catalytic domain, FDH-coupled NADH fluorescence (FDH is formaldehyde dehydrogenase) | Potency, µM (titrated, usually from 57.1 µM), inactives show at the highest dose activity change, negative = inhibition, usual class: inhibitors | hit rate 1.6% among 230,000 | AID 2147;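 also: potency is read from the fitted curve at half-maximal effect; 0% = wells with enzyme and -100% = buffer wells without enzyme; nearly all actives have a fitted effect of over 50% in size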
Sfp PPTase inh – Sfp phosphopantetheinyl transferase inhibition; hit rate 3.5% among 310,000; Biochemical Sfp PPTase activity, qHTS; AID 1490; Potency, µM, without a hit: largest response in the series, negative = inhibition, actives largely listed as inhibitors; active = well fitted curve in the direction sought with a large enough effect; inconclusive = small, poorly fitted or top-dose-only effect, or another doubt; inactive = no such curve, though single readings can be large; an effect the other way counts as inactive or inconclusive;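 also: the enzyme is Sfp with the accession as filed and its product quenches rhodamine fluorescence; potency is read from the fitted curve at half-maximal effect; 0% = enzyme reaction without inhibitor and -100% = no enzyme wells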
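Compounds were incubated with enzyme (final 15 nM) for 15 min at room temperature before substrate addition started the reaction. Fluorescence at 525 nm excitation, 598 nm emission was recorded immediately and after 30 minutes.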
Coupling enz – counter-screen for Giardia aldolase inhibitors: coupling enzyme system; coupling enzyme system counterscreen, AmpLite Red fluorescence; activity change, negative = inhibition, % at 58.2 µM, hits read low; hit rate 0.67% among 290,000; in the data active = activity change below about -30%
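Counterscreen lacking aldolase: glyceraldehyde-3-phosphate coupling-enzyme reagent preincubated 10 min at RT with compound (at 57.5 uM final), then substrate/coupling system with AmpLite Red added; fluorescence read at 525/598 nm after 20 min RT.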
Active calls of the source: *; ? = inconclusive; / = not tested or not shown; [ ] = another dose, or the depositor's remark. Only some compounds are listed: those with a hit (about 8.5% of all), similar ones and a draw of the others. Unless noted, calls follow the shape of the dose curve; as a rule, active = well fitted inhibition curve with a large enough effect (not every such curve was filed as active); inconclusive = small, poorly fitted or top-dose-only effect, or another doubt; inactive = no such curve, though single readings can be large or run the other way. Unless noted, % is scaled to controls: 0 for no effect and ±100 for the full control effect.

SMILES	ALDH1A1 block	GoLoco inh red	NPSR antag	JMJD2E inh	Sfp PPTase inh	Coupling enz
Cn1c(CNC(=O)c2ccc(Cl)cc2)nnc1SCC(=O)Nc1sc2c(c1C#N)CCCC2	?	7%	-9%[46.1 µM]	5%	9%	1
CCOc1ccc(CCNC(=O)CCCn2c(=O)c3cccn3c3cccnc32)cc1OCC	/	/	/	/	1%	-4
O=c1c(O)c(-c2ccccc2)oc2ccc3occc3c12	?	6%	/	?	-15%	4
CNc1nn(-c2cccc(Cl)c2)nc1N	2µM*	119%	-2%[46.1 µM]	-8%	0%	1
CS(=O)(=O)N1CCN(c2ccccc2NC(=O)C(c2ccccc2)c2ccccc2)CC1	6.3µM*	-8%	?	0%	-4%	2
COC(=O)c1ccc(-n2c(C)cc(/C=N/Nc3nc(C)cc(=O)[nH]3)c2C)cc1	/	2%	-7%	-75%	-18%	-7
C=CCc1ccccc1OCC(O)CN1CCN(CCN2C(=O)c3cccc4cccc(c34)C2=O)CC1 (configuration not stated)	?	6%	7%	?	5.6µM*	-10
C(=C\c1ccccc1)/CSc1nnc(-c2cnccn2)n1Cc1ccco1	22µM*	7%	-10%[46.1 µM]	-5%	35µM*	0
COc1ccccc1C1C2=C(N=c3s/c(=C/c4cccc(OCC(=O)O)c4)c(=O)n31)c1ccccc1CC2 (configuration not stated)	?	2%	-44%	-5%	79µM*	-3
COc1ccc(N=Cc2c(O)c3ccccc3n2C(C)=O)cc1	/	-77%	-28%	?	18µM*	-16
COc1ccc(OC)c(/C=C/C(=O)N2CCCc3ccccc32)c1	?	-2%	-30%	-1%	2%	0
O=C(NC(=S)Nc1cccc2cccnc12)c1cccs1	-5%	10%	-3%	-5%	16%	-1
c1ccc2[nH]c(CCCc3nc4ccccc4[nH]3)nc2c1	/	/	/	/	16%	-2
C[C@@H](C(=O)O)c1ccc(C(=O)c2cccs2)cc1	-1%[20.9 µM]	10%[21.6 µM]	/	0%[25.5 µM]	18%	5
COc1ccc(C/C(O)=C(\C#N)c2nc3ccccc3s2)cc1	-6%	7%	7%[46.1 µM]	0%	24%	20
O=C(Oc1ccc(Br)cc1C(=S)N1CCOCC1)c1ccc([N+](=O)[O-])cc1[N+](=O)[O-]	/	/	/	/	50µM*	-18
Cc1cccc(-n2c(C)nc3cc(C(=O)NCc4ccc5c(c4)OCO5)ccc32)c1	-2%	7%	-3%	-3%	-18%	15
O=C(/C(=N/N=C/c1ccc(O)c(O)c1O)c1ccccc1)c1ccccc1	6%	7%	?	1%	-96%	-40*
COc1ccc(O)c(/C=N/N2CCCCC2)c1	/	/	/	/	8%	-3
Nc1nc(CSCc2ccccc2)nc(N2CCOCC2)n1	?	18%	-7%[46.1 µM]	-12%	28µM*	-1
COc1cc(NC(=O)CCC(=O)c2cccs2)cc(OC)c1	/	/	/	/	0%	/
O=C1C2CC=C(Cl)CC2C(=O)N1CCCCCCN1C(=O)C2CC=C(Cl)CC2C1=O (configuration not stated)	22µM*	8%	-15%[46.1 µM]	-11%	0%	3
C/C(=N\Nc1cccc2cccnc12)c1ccccn1	-14%	11%	-20%	?	-9%	-3
CCn1cc(/C=N/NC(=O)c2ccc(C#N)cc2F)c2ccccc21	0%	11%	-11%[46.1 µM]	3%	12%	-32*
O=C1CCCc2c1cc(C(=O)NC1CCSC1=O)c(=O)n2-c1ccccc1 (configuration not stated)	?	19%	-18%[46.1 µM]	?	50µM*	-38*
CN(Cc1ccccc1)C(=O)COC(=O)/C=C/c1ccco1	?	0%	5%	-7%	35µM*	2
O=C1[C@H]2[C@H]3[C@H](O)[C@H](O)C/C(=N/OCc4ccccc4)[C@@H]3CC[C@@H]2C(=O)N1C[C@@H]1CCCO1	24%[13.5 µM]	/	/	/	-1%	0
CS(=O)(=O)c1ccc(Oc2ccc(-c3nnco3)cc2)c([N+](=O)[O-])c1	/	/	/	/	8%	0
CC(=O)NNc1nc(-c2ccccc2)cs1	?	20%	0%	?	20µM*	0
Cc1ccc(OCc2cc(C(=O)N3CC4C[C@@H]5CC3C[C@H](C4)C5)no2)cc1C	/	/	/	/	-6%	/
